Assay [1] is described as follows: BSK_3C_Vis: BioMAP Diversity Plus: 3C Assay for Morphology Visualization (AID 2283025).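 Further: fitted both ways so gain or loss versus DMSO counts.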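 On AC50: light microscopy image of cell morphology used as background control.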 The settings on record: primary human endothelial cells (HUVEC). In short, it runs like this:
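Human umbilical vein endothelial cell morphology was inspected by light microscopy 24 h after chemical dosing; scored bidirectionally relative to DMSO.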

Read-out in assay [2]: Transforming growth factor beta 1 (TGFb1), TGFB1 (gene 7040)
Briefly: BSK_BE3C_TGFb1: BioMAP Diversity Plus: BE3C Assay for Transforming growth factor beta 1 (TGFb1) Biomarker Activity (AID 2283036). The settings on record: primary human bronchial epithelial cells; actives raise or lower the signal. Summed up: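 Primary human bronchial epithelial cells dosed with chemical; TGF-b1 measured by ELISA 24 h after dosing. Bidirectional curve fitting against DMSO negative control; SRB total-protein staining in parallel cultures gauged cytotoxicity.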

Assay [3] in a line: BSK_CASM3C_SRB: Viability Assessment in the BioMAP Diversity Plus: CASM3C Assay (AID 2283050). Particulars: primary human coronary artery smooth muscle cells.
Read-out in assay [4]: Transforming growth factor beta 1 (TGFb1), TGFB1 (gene 7040)
Put plainly: BSK_KF3CT_TGFb1: BioMAP Diversity Plus: KF3CT Assay for Transforming growth factor beta 1 (TGFb1) Biomarker Activity (AID 2283072). The settings on record: primary human keratinocytes with fibroblasts; actives raise or lower the signal. In short, it runs like this:
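Human keratinocyte/foreskin fibroblast co-culture; TGF-b1 measured by ELISA 24 h after dosing, fitted bidirectionally versus DMSO. Cytotoxicity checked in parallel cultures by total protein (SRB staining, 560 nm).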

Read-out in assay [5]: CD40, CD40 (gene 958)
Put plainly: BSK_LPS_CD40: BioMAP Diversity Plus: LPS Assay for CD40 Biomarker Activity (AID 2283076). Particulars: primary human HUVEC with PBMC; actives raise or lower the signal. In short, it runs like this:
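In the LPS system of human endothelial cells with peripheral blood mononuclear cells, CD40 levels were read by ELISA 24 h post-treatment. Signal changes in either direction were fitted against the DMSO baseline, with parallel SRB protein staining.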

Read-out in assay [6]: Interleukin-1 alpha (IL1a), IL1A (gene 3552)
Put plainly: BSK_LPS_IL1a: BioMAP Diversity Plus: LPS Assay for Interleukin-1 alpha (IL1a) Biomarker Activity (AID 2283080). Particulars: primary human HUVEC with PBMC; actives raise or lower the signal. Summed up:
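Readout is IL-1a level by ELISA, 24 h post-dose, fitted as gain or loss relative to DMSO. System: LPS-activated human primary co-culture of vascular endothelium and peripheral blood mononuclear cells, with parallel SRB total-protein cytotoxicity.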

Read-out in assay [7]: Monocyte Chemoattractant Protein-1 (MCP1), CCL2 (gene 6347)
Briefly: BSK_LPS_MCP1: BioMAP Diversity Plus: LPS Assay for Monocyte Chemoattractant Protein-1 (MCP1) Biomarker Activity (AID 2283081).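 On AC50: secreted MCP-1 protein quantified by ELISA in culture supernatant.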 The settings on record: primary human HUVEC with PBMC; actives raise or lower the signal. In short, it runs like this: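 Secreted MCP-1 read by ELISA at 24 h post-dosing in an LPS-activated co-culture of endothelial cells with peripheral blood mononuclear cells. Fits run in both directions, DMSO as baseline; parallel SRB staining tracks overt cytotoxicity.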

Assay [8] is described as follows: BSK_LPS_PGE2: BioMAP Diversity Plus: LPS Assay for Prostaglandin E2 (PGE2) Biomarker Activity (AID 2283082). The settings on record: primary human HUVEC with PBMC; actives raise or lower the signal. Summed up:
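HUVEC plus human PBMC co-culture stimulated with LPS; secreted PGE2 quantified by ELISA 24 h after chemical dosing. Activity fitted bidirectionally against DMSO baseline; parallel SRB staining (0.1% SRB after 10% TCA fixation, 560 nm) flags overt cytotoxicity.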

Read-out in assay [9]: Macrophage colony-stimulating factor (MCSF), CSF1 (gene 1435)
Put plainly: BSK_LPS_MCSF: BioMAP Diversity Plus: LPS Assay for Macrophage colony-stimulating factor (MCSF) Biomarker Activity (AID 2283083). Particulars: primary human HUVEC with PBMC; actives raise or lower the signal. In short, it runs like this:
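Bidirectional fitting against DMSO was applied to M-CSF levels read by ELISA at 24 h post-dose. The system pairs human umbilical vein endothelium with peripheral blood mononuclear cells; parallel SRB staining tracked cytotoxicity.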

Read-out in assay [10]: Tissue Factor, F3 (gene 2152)
Put plainly: BSK_LPS_TissueFactor: BioMAP Diversity Plus: LPS Assay for Tissue Factor Biomarker Activity (AID 2283084). The settings on record: primary human HUVEC with PBMC; actives raise or lower the signal. Summed up:
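Compound was added to an endothelial cell/PBMC co-culture, and after 24 h tissue factor (CD142) was read by ELISA. Gain or loss of signal was fitted against a DMSO baseline, and parallel SRB staining (560 nm) tracked overt cytotoxicity.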

Read-out in assay [11]: Vascular cell adhesion molecule 1 (VCAM1), VCAM1 (gene 7412)
Put plainly: BSK_LPS_VCAM1: BioMAP Diversity Plus: LPS Assay for Vascular cell adhesion molecule 1 (VCAM1) Biomarker Activity (AID 2283086). The settings on record: primary human HUVEC with PBMC; actives raise or lower the signal. In short, it runs like this:
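Human umbilical vein endothelial cells co-cultured with PBMC and stimulated with LPS; VCAM-1 measured by ELISA 24 h after dosing. Bidirectional curve fitting against DMSO baseline; cytotoxicity tracked in parallel by SRB total-protein staining.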

Read-out in another assay: CD38, CD38 (gene 952)
Put plainly: BSK_SAg_CD38: BioMAP Diversity Plus: SAg Assay for CD38 Biomarker Activity (AID 2283087). The settings on record: primary human HUVEC with PBMC; actives raise or lower the signal. Summed up: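 Human HUVEC plus PBMC co-culture stimulated with superantigen; CD38 measured by ELISA 24 h after chemical dosing. Fluorescence read-out, bidirectional fit against DMSO; cytotoxicity tracked in parallel by SRB and Alamar Blue.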

Read-out in assay [12]: CD40, CD40 (gene 958)
Put plainly: BSK_SAg_CD40: BioMAP Diversity Plus: SAg Assay for CD40 Biomarker Activity (AID 2283088). The settings on record: primary human HUVEC with PBMC; actives raise or lower the signal. Summed up:
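CD40 is measured by fluorescence ELISA in an endothelial/PBMC primary human co-culture at 24 h post-dose. Fitting is bidirectional, DMSO baseline. Parallel SRB staining (560 nm) flags cytotoxicity.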

Read-out in a further assay: CD69, CD69 (gene 969)
Briefly: BSK_SAg_CD69: BioMAP Diversity Plus: SAg Assay for CD69 Biomarker Activity (AID 2283089). Particulars: primary human HUVEC with PBMC; actives raise or lower the signal. In short, it runs like this: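 HUVEC co-cultured with PBMC were dosed with chemical, and CD69 was measured by ELISA with fluorescence read-out 24 h later. Bidirectional curve fitting used DMSO as negative control and activity baseline.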

Read-out in assay [13]: Monocyte Chemoattractant Protein-1 (MCP1), CCL2 (gene 6347)
Briefly: BSK_SAg_MCP1: BioMAP Diversity Plus: SAg Assay for Monocyte Chemoattractant Protein-1 (MCP1) Biomarker Activity (AID 2283090). The settings on record: primary human HUVEC with PBMC; actives raise or lower the signal. In short, it runs like this:
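MCP-1 levels in the endothelial–PBMC SAg co-culture were quantified by ELISA at 24 h post-dosing; both increases and decreases versus DMSO scored. Cytotoxicity monitored by SRB total protein in parallel cultures.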

Read-out in assay [14]: Monokine induced gamma interferon (MIG), CXCL9 (gene 4283)
Put plainly: BSK_SAg_MIG: BioMAP Diversity Plus: SAg Assay for Monokine induced gamma interferon (MIG) Biomarker Activity (AID 2283092). Particulars: primary human HUVEC with PBMC; actives raise or lower the signal. In short, it runs like this: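 HUVEC plus human PBMC co-culture, chemicals dosed and MIG (CXCL9) quantified by ELISA at 24 h. Bidirectional curve fitting against DMSO as negative control and baseline, so both gain and loss of signal count as activity.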

Assay [15] in a line: BSK_SAg_SRB: Viability Assessment in the BioMAP Diversity Plus: SAg Assay (AID 2283096).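 Further: cells read one day after compound addition; hits may be either gain or loss of signal compared with DMSO.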 Particulars: primary human HUVEC with PBMC. Summed up:
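Human umbilical vein endothelial cells co-cultured with PBMC, read 24 h after compound dosing. Total protein measured by sulforhodamine B staining (0.1% SRB after 10% TCA fixation, absorbance 560 nm); bidirectional fit versus DMSO baseline.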

Assay [16] is described as follows: BSK_BT_PBMCCytotoxicity: PBMC Cytotoxicity Assessment in the BioMAP Diversity Plus: BT Assay (AID 2284225).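 Further: PBMC viability measured by Alamar Blue dye reduction fluorescence.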 The settings on record: primary human B cells with PBMC. Summed up: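 PBMC (75,000/well) pretreated with compound 1 h, then activated with SEB and TSST-1 (20 ng/mL each final), incubated 90 h; Alamar Blue added 6 h, fluorescence read at 546/580 nm. Fitted relative to DMSO.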

Read-out in assay [17]: Secreted IgG (sIgG), gene 3500
Briefly: BSK_BT_sIgG: BioMAP Diversity Plus: BT Assay for Secreted IgG (sIgG) Biomarker Activity (AID 2284226). Particulars: primary human B cells with PBMC. In short, it runs like this: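 Human B cell plus PBMC co-culture; secreted IgG measured by ELISA 24 h after chemical dosing. Response fitted in positive direction relative to DMSO baseline.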

In assay [18] the target is Estrogen receptor (Homo sapiens) (UniProt P03372). Put plainly: ATG_ERa_TRANS: Attagene TRANS-FACTORIAL HepG2 Assay for human Estrogen Receptor alpha (ERa) (AID 2282970; active means hit-call score of the fitted dose curve at least 0.9, where 1 is the maximum). The settings on record: HepG2 Attagene TRANS ERa GAL4 reporter, mRNA. In short, it runs like this: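 Cells: HepG2, transiently transfected. Construct: GAL4-UAS reporter units regulated by exogenous NR-Gal4 chimeras. Time: 24 h. Detection: reporter mRNA by RT-PCR, capillary electrophoresis, fluorescence. Baseline: DMSO, upward fitting.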

Records with an inconclusive call do not appear. Calls of active or inactive are those of the source. How the source made its calls, unless noted: active means hit-call score of the fitted dose curve at least 0.9, where 1 is the maximum; inactive means score below 0.9.

Chain of Estrogen receptor (Homo sapiens) (P03372 whole entry, looked up, the tested form may be a part): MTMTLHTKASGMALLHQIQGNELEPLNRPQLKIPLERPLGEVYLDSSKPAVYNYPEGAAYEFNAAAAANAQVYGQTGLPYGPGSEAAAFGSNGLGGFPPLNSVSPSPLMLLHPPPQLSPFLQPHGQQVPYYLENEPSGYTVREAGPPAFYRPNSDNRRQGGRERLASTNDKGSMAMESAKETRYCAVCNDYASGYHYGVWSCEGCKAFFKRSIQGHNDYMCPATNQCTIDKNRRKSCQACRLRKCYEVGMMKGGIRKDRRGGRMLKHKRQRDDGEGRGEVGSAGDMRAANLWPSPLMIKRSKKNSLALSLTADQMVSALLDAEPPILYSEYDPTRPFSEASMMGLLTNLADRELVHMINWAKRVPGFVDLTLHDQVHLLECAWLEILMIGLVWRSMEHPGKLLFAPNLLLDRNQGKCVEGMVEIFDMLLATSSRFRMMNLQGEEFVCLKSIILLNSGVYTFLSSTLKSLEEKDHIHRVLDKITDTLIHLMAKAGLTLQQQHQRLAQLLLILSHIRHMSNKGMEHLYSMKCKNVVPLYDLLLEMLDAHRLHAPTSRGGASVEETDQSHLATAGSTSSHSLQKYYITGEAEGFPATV

For the compound `Oc1cccc2ccccc12`, the outcome in assay [1] is “inactive”; in assay [2], “inactive”; in assay [3], “inactive”; in assay [4], “inactive”; with CD40, CD40 (gene 958) [5] it was “inactive”; in assay [6], “inactive”. For the same compound, the outcome was “inactive” in assay [7]; “inactive” in assay [8]; “inactive” in assay [9]; “inactive” in [11]; “inactive” in the assay with CD38, CD38 (gene 952); “inactive” with CD40, CD40 (gene 958) [12]. For the same compound, the outcome with CD69, CD69 (gene 969) was “inactive”; in assay [13] it was “inactive”; in assay [14], “inactive”; in assay [15], “inactive”; in assay [16], “inactive”; in [17] it was “inactive”. Further, the AC50 (in general, the concentration giving half of the maximal activity seen) in assay [10] is 6.27 µM (active).
For `COC(OC)C(C)c1ccccc1` (configuration not stated), in assay [18], the compound was classed as inactive.
For the compound `CC[N+](CC)(CC(=O)Nc1c(C)cccc1C)Cc1ccccc1` (tested in a mixture with another compound), the outcome in assay [3] is “inactive”; in the assay with CD40, CD40 (gene 958) [5], “inactive”; in assay [6], “inactive”; in [7], “inactive”; in [8], “inactive”; in assay [9] it was “inactive”. Moreover, the outcome was “inactive” in assay [10]; “inactive” in [11]; “inactive” in the assay with CD38, CD38 (gene 952); “inactive” with CD40, CD40 (gene 958) [12]; “inactive” in the assay with CD69, CD69 (gene 969); “inactive” in assay [13]. Besides, the outcome in [14] and in assay [15] was inactive.
For the compound `Sc1nc2ccccc2s1`, the outcome in [1] was “inactive”; in assay [2], “inactive”; in assay [3] it was “inactive”; in assay [4], “inactive”; with CD40, CD40 (gene 958) [5], “inactive”; in assay [6], “inactive”. Besides, the outcome in [8] is “inactive”; in assay [9] it was “inactive”; in assay [11], “inactive”; with CD38, CD38 (gene 952), “inactive”; with CD40, CD40 (gene 958) [12] it was “inactive”; in the assay with CD69, CD69 (gene 969) it was “inactive”. Also, the result in assay [13], in assay [14], in assay [15], in [16] and in assay [17] was inactive. Also, the values for the AC50 in assay [7] and in assay [10] were 0.504 µM (active) and 4.28 µM (active), respectively.
Take `CC(C)CC(=O)CC(C)CC(C)C` (configuration not stated): the AC50 was 37.8 µM (active) in [1], 31.6 µM (active) in assay [3] and 35 µM (active) in assay [6]. In addition, the outcome is “inactive” in assay [2]; “inactive” in [4]; “inactive” with CD40, CD40 (gene 958) [5]; “inactive” in [7]; “inactive” in [8]; “inactive” in [9]. The outcome in assay [10] is “inactive”; in [11], “inactive”; with CD38, CD38 (gene 952) it was “inactive”; with CD40, CD40 (gene 958) [12] it was “inactive”; with CD69, CD69 (gene 969) it was “inactive”; in assay [13] it was “inactive”. Moreover, the outcome in assay [14], in assay [15], in [16] and in assay [17] was inactive.

These data come from PubChem BioAssay (EPA / NIEHS).
